Paper PMC13423814

Each substance was assayed against SF3B2 (UniProt Q13435). Settings: DSSO, in cells.

Sequence of ANXA3, P12429 (P12429 whole entry): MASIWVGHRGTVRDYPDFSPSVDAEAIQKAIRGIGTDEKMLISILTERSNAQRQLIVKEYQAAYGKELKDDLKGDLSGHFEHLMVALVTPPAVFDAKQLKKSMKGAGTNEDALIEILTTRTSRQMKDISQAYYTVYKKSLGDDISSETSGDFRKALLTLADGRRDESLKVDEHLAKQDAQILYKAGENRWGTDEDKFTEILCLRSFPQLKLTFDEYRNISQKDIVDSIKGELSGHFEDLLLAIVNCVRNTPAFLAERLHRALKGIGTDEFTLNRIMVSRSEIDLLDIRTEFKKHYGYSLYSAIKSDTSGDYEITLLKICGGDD
Sequence of ANXA4, P09525 (P09525 whole entry): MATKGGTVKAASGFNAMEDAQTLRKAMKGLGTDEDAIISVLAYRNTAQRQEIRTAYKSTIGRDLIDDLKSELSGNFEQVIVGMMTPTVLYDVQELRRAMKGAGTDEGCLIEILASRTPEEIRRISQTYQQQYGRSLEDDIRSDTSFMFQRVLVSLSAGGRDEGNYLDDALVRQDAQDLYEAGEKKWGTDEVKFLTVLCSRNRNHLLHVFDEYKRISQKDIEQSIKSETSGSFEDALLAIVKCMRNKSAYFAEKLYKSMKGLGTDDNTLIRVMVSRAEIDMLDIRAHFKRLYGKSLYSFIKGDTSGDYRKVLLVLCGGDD
Sequence of CANX, P27824 (P27824 whole entry): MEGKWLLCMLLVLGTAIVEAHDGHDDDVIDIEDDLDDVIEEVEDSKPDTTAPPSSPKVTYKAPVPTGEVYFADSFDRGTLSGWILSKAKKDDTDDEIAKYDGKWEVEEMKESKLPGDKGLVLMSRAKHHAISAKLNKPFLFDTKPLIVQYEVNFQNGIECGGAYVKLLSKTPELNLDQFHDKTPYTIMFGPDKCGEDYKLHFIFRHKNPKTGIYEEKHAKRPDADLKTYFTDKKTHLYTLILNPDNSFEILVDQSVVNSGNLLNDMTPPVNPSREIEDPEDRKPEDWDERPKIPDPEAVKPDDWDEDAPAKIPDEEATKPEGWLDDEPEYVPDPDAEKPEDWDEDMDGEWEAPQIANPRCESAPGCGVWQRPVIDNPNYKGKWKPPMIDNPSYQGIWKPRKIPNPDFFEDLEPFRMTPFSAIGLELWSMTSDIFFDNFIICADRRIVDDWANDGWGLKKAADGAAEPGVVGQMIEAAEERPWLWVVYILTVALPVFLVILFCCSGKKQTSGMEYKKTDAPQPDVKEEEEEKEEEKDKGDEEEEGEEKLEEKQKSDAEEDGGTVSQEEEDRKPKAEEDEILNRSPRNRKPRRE
Sequence of SNRPE, P62304 (P62304 whole entry): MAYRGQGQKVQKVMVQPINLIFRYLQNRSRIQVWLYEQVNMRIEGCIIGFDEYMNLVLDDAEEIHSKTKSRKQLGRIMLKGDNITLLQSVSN
Sequence of TMEM43, Q9BTV4 (Q9BTV4 whole entry): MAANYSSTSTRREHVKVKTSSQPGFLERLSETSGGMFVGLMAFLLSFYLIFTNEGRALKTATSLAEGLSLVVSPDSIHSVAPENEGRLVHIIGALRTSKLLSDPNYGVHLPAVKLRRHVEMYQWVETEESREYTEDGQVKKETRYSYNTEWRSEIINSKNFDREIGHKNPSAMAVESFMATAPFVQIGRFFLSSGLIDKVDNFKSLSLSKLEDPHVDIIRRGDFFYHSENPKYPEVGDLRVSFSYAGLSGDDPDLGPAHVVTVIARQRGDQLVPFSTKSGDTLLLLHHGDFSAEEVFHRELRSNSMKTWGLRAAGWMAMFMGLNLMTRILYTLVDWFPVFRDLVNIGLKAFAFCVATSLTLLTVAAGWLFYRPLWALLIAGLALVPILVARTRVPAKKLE
Sequence of HTATSF1, O43719 (O43719 whole entry): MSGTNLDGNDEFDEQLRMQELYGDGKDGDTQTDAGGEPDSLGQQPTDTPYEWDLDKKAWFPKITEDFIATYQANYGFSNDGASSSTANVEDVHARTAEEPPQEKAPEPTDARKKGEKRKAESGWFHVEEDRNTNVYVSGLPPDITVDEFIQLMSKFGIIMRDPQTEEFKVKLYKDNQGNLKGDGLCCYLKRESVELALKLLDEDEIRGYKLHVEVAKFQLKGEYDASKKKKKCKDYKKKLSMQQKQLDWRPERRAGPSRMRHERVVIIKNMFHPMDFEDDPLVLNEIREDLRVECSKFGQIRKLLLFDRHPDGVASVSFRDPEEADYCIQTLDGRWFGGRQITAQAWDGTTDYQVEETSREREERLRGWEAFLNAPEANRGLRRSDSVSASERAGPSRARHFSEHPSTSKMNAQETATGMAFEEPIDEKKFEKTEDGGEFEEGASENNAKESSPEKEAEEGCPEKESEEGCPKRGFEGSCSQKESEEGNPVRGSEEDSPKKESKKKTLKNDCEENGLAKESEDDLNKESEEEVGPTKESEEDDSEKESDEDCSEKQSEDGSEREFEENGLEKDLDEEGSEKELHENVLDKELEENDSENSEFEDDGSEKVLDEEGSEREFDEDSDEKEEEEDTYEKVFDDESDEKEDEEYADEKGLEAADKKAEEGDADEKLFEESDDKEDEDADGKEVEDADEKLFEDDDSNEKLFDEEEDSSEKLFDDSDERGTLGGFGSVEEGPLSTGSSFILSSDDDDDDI

Row | Substance | cross-linked residues
1 | SNRPB, P14678 | K57 - S319
2 | HTATSF1, O43719 | K217 - K543
3 | SNRPE, P62304 | K12 - K352
4 | SNRPA1, P09661 | K172 - S319

The substances below were run against TMEM109 (UniProt Q9BVC6). Settings: DSSO, in cells.
Sequence of TMEM109 (Q9BVC6 whole entry): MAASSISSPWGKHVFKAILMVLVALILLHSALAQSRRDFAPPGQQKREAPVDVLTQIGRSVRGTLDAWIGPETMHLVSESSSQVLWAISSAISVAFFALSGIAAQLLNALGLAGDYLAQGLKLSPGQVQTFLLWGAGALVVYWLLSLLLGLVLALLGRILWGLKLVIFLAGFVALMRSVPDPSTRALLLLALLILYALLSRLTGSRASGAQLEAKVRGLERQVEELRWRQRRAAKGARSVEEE

Row | Substance | cross-linked residues
5 | CANX, P27824 | K516 - K215
6 | ANXA4, P09525 | K57 - K215
7 | TMEM43, Q9BTV4 | K18 - K215
8 | ANXA3, P12429 | K263 - K215
